Source: PubChem BioAssay (EPA / NIEHS)
Records with an inconclusive call do not appear. The source made the active and inactive calls. Rule for the calls: active = hit-call score of the fitted dose curve at least 0.9, where 1 is the maximum; inconclusive = response in the unintended direction; inactive = score below 0.9.

Test system: not listed separately
Assay: ACEA_ER_AUC_viability: ACEA Biosciences xCELLigence Real-Time Cell Analysis on Estrogen Receptor Agonism for Viability (AID 2283782);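 note: hit means loss of impedance signal meaning reduced cell growth or viability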
Procedure, shortened: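 Continuous-exposure impedance cell analysis uses T-47D cells in charcoal-stripped serum, eight 1:4 dilutions topping at 100 uM final, biological duplicate. Area under the growth curve at 80 h is fitted against DMSO baseline.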

SMILES | AC50 | outcome
C=C(C)[C@@H]1CCC2=CCC[C@@H](C)[C@]2(C)C1 | 77.6 µM (active) | 
NC(CO)(CO)CO |  | inactive
O=C1CC2CC1C1CCCC21 (stereo not given) |  | inactive
Cc1ccc(N)c([N+](=O)[O-])c1 |  | inactive
OC1CCCC1 |  | inactive
c1ccc2c(c1)ccc1ncccc12 |  | inactive
O=C1C(N(CO)C(=O)NCO)N(CO)C(=O)N1CO (stereo not given) |  | inactive
CC(C)(C)C1CCCCC1=O (stereo not given) | 24.8 µM (active) | 
CC(C)=CCC/C(C)=C\C#N |  | inactive
CCc1nccnc1C |  | inactive
CC(CC=O)CCCC(C)(C)O (stereo not given) |  | inactive
NC(=O)c1ccccc1O |  | inactive
Cc1cc(C)c(C(=O)O)c(C)c1 |  | inactive
Cn1c(=O)[nH]c2ncn(C)c2c1=O |  | inactive
CCC(C)(C)C1CCCCC1OC(C)=O (stereo not given) |  | inactive
Cc1cc(C)c(C)c(C)c1 |  | inactive
CN(C)c1ccc(N=Nc2ccccc2C(=O)O)cc1 | 11.8 µM (active) | 

SMILES | AC50 | outcome
CC=C1CC2C=CC1C2 (stereo not given) |  | inactive
CC(C)(C)c1ccc(N)cc1 |  | inactive
O=C(Nc1ccccc1SSc1ccccc1NC(=O)c1ccccc1)c1ccccc1 | 77.7 µM (active) | 
CCCCC/C=C\CCC=O |  | inactive
Oc1ccc(Cl)cc1Cc1cc(Cl)ccc1O | 17.7 µM (active) | 
CC(C)c1ccc2c(C(C)C)cc(C(C)C)c(S(=O)(=O)O)c2c1 |  | inactive
O=C1CCCC(=O)O1 |  | inactive
CC(C)C1=CC2=CC[C@@H]3[C@](C)(CCC[C@@]3(C)C(=O)O)[C@H]2CC1 |  | inactive
NC(=O)NNC(N)=O |  | inactive
CC(C)=CCCC(C)C=O (stereo not given) | 11.9 µM (active) | 
CC(C)(C)c1ccc(-c2ccc(C(C)(C)C)cc2)cc1 |  | inactive
O=C(C(Cl)Cl)N1CCOC12CCCCC2 | 14.5 µM (active) | 
CC(C)=CCC[C@H](C)CCO |  | inactive
Nc1ccc(N)c(Cl)c1 | 67.8 µM (active) | 
Nc1cccc(C(F)(F)F)c1 |  | inactive
CCCCCCCCCCOS(=O)(=O)O |  | inactive
CCCc1ccc(OC)cc1 |  | inactive

Molecular target: AR (gene 367) (UniProt P10275)
Assay: ACEA_AR_agonist_80hr: ACEA Biosciences xCELLigence Real-Time Cell Analysis on Androgen Receptor Agonism for Proliferation (AID 2283783);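 note: hits increase impedance growth signal above DMSO baseline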
Procedure, shortened: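 Real-time cell-growth kinetics were recorded by electrode impedance in 22Rv1 cells exposed to test chemicals up to 100 uM final; the 80 h timepoint served as the readout, fitted upward relative to DMSO controls, in biological duplicate.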

AR (gene 367), sequence (P10275 whole entry, looked up): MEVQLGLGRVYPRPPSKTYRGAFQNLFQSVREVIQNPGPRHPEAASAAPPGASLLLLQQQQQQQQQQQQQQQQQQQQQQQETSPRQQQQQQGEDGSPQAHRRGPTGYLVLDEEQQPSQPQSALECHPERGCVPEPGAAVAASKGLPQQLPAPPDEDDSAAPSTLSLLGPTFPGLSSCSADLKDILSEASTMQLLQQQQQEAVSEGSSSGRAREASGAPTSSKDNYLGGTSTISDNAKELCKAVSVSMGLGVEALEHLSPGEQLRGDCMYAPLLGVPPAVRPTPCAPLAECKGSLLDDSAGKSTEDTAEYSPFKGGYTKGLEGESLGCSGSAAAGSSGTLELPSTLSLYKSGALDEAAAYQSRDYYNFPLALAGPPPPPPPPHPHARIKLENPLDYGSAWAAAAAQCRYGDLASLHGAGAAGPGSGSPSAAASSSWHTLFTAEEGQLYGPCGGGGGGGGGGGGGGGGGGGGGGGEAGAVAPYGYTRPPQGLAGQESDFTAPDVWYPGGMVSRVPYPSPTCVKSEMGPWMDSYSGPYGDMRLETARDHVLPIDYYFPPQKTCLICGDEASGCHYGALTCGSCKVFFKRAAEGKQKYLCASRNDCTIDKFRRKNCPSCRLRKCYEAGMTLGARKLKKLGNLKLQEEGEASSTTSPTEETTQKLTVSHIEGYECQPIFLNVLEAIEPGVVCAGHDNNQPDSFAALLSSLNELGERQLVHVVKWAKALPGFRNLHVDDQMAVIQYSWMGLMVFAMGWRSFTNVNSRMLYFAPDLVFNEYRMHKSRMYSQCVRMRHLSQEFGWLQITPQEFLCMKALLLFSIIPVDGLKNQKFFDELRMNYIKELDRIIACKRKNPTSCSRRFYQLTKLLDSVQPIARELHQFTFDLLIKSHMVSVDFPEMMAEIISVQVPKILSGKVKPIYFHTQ

SMILES | outcome
CC(CC=O)CCCC(C)(C)O (stereo not given) | inactive
CCCCC/C=C\CCC=O | inactive
Oc1ccc(Cl)cc1Cc1cc(Cl)ccc1O | inactive
CC(C)c1ccc2c(C(C)C)cc(C(C)C)c(S(=O)(=O)O)c2c1 | inactive
CC(C)c1ccc2cc(C(C)C)ccc2c1 | inactive
CCCc1ccc(OC)cc1 | inactive
